“And” between values parts separate entries of the source, which are not always exact repeats. Identical values can stand only once. The source made the active and inactive calls. Calls follow the shape of the full dose curve.

For the experiment, the target named is 4'-phosphopantetheinyl transferase Sfp (Bacillus subtilis (strain 168)) (UniProt P39135). Description: qHTS Assay for Inhibitors of Bacillus subtilis Sfp phosphopantetheinyl transferase (PPTase): Label Free Assay for SAR. Conditions: purified Sfp with carrier protein, gel densitometry, 30 min. From the text:
The covalent attachment of a phosphopantetheinyl (4'-PP) arm to a variety of synthases and other proteins is a key posttranslational protein modification. The 4'-PP is installed on the proteins post-translationally from coenzyme A (CoA) on a conserved serine residue by action of phosphopantetheinyl transferase (PPTase) enzymes. Phosphopantetheinylation is essential for synthase activity, and removal of the PPTase gene precludes natural product synthesis in microorganisms, or in the case of fatty acid biosynthesis, renders the organism unviable. PPTase enzymes belong to a distinct structural superfamily. Within bacteria, these enzymes are grouped into two classes based upon primary structure, the AcpS-Type and Sfp-Type PPTases.
Sfp-type PPTases, corresponding to an activator of surfactin production in Bacillus subtilis, are responsible for modifying type I polyketide and nonribosomal peptide synthases of prokaryotes. Sfp-type PPTases are responsible for the activation of a variety of pathogen-associated virulence factors. Among these compounds are toxins such as mycolactone from Mycobacterium ulcerans, siderophores such as vibriobactin from Vibrio cholerae or mycobactin from Mycobacterium tuberculosis, as well as the mycolic acids which form the waxy cell wall of Mycobacteria. The biosyntheses of these natural products are considered attractive targets for drug design.
In search of small molecule Sfp-PPTase inhibitors, a fluorescence quenching assay was developed for detection of Bacillus subtilis Sfp-PPTase enzymatic activity in a miniaturized high-throughput format. The consensus ybbr acceptor peptide […] was N-terminally labeled with Black Hole Quencher-2 (BHQ-2) and used in combination with rhodamine-labeled coenzyme A as a co-substrate.
This project seeks to identify inhibitors of Sfp phosphopantetheinyl transferase. The primary and secondary screens both utilized a rhodamine-modified CoA substrate. This experiment sought to confirm compound activity in a biochemical assay using the natural nucleotide substrate in conjunction with a whole-protein acceptor. We employed polyacrylamide gel electrophoresis in the presence of modest urea concentrations to achieve a conformationally sensitive separation of the apo- and holo- states of the acyl carrier protein (ACP) from E. coli [Rock, 1981, Cronan 1982]. Under conditions of limiting Sfp concentrations, quantitative determinations of enzyme activity can be made from images of the gels after treatment with an appropriately sensitive protein stain.
NIH Chemical Genomics Center [NCGC]
NIH Molecular Libraries Probe Centers Network [MLPCN]
Assay Submitter (PI): Michale Burkart, University of California, San Diego
Preparation of apo-ACP substrate.
A derivative of the AcpP locus from E. coli K12 containing a C-terminal fusion to a hexahistidine tag is expressed and purified from E.coli BL21(DE3) following standard procedures, (27) providing a mixture of the apo- and holo- forms of ACP in a ratio 3:2; as judged by UREA-PAGE. The resulting mixture (10 mg/ml) is reduced overnight in PBS buffer containing 10 mM DTT, and excess reducing agent removed by passage over a PD6 desalting column (Bio-Rad Laboratories, Hercules, CA). The sample is immediately pooled with an equal volume of activated thiol sepharose 4B (cat #17-0640-01, GE Healthcare, Piscataway, NJ) prepared according to the manufacturers recommendations; and the slurry agitated gently overnight at 4 deg C. The slurry was decanted into a disposable chromatography column and washed with 3 volumes of PBS. The filtrate and washes were pooled, concentrated, and the process iterated once to provide a solution of ACP that was >98% apo-form as judged by conformationally sensitive UREA-PAGE.
Label-free gel assay for phosphopantetheinylation.
Test compound (0.5 ul) dissolved in DMSO was added to 1.33 X enzyme solution (15 ul) containing 66 nM Sfp, 66 mM HEPES*Na pH 7.6, 13.3 mM MgCl2, 0.0133% NP40, and 1.33 mg/ml BSA. […]
In general terms: qHTS replaces the single test concentration by a dilution series.
In the case of `CCOC(=O)c1cc(-c2ccccc2)sc1NC(=O)c1ccc(OC)cc1`, the result was inactive. Turning to `CCOC(=O)c1c(-c2ccc(C)o2)csc1NC(=O)CSc1nnnn1-c1ccccc1`, the Potency is 27.8 µM (active).

For `Cc1ccnc(NC(=S)N2CCN(c3ccc(Br)cc3)CC2)c1`, the Potency was 83.3 µM (active). `Cc1ccnc(NC(=S)N2CCN(c3cccc(C(F)(F)F)c3)CC2)c1`: the Potency was 83.3 µM (active) and 3.09 µM (active).

Consider `CC(C)(C)Cc1nnc(NC(=O)CSc2ccccc2)s1`, for which the result was inactive. `C(=C1\Nn2c(COc3ccccc3)nnc2S1)/c1ccccc1`: the Potency was 27.8 µM (active). Turning to `CN(C)c1ccc(C(=S)N2CCN(Cc3ccccc3)CC2)cc1`, the Potency was 27.8 µM (active). Turning to `CCc1c(C)sc(NC(=O)C2CCCCC2C(=O)O)c1C(N)=O` (configuration not stated), the call was inactive. As to `S=C(Nc1ccccn1)c1ccccn1`, the molecule was called inactive. On to `O=C(Nc1nnc(COc2ccc(Cl)cc2)s1)c1ccco1`, for which the Potency was 9.26 µM (active). With `COc1ccc(N2CCN(C(=S)Nc3cc(C)ccn3)CC2)cc1`, the Potency is 83.3 µM (active). Take `O=C(Nc1nnc(COc2ccc(Cl)cc2)s1)c1cccs1`: the Potency is 250 µM (active).

For the origin of these results see PubChem BioAssay AID602392 (National Center for Advancing Translational Sciences (NCATS), 2012).
